In ChEMBL document CHEMBL3433997, “St. Jude Leishmania screening dataset” (2016):

target: Glucose transporter (Leishmania mexicana) (UniProt O61059); assay: ST_JUDE_LEISH: Cytotoxicity at 2uM final concentration against transgenic Leishmania Mexicana promastigotes LmGT2 that are glucose transport deficient and complemented with the L. Mexicana glucose transporter 2. Activity is measured by DNA content using SYBR green in vitro; assay type: functional

Structure (SMILES) | inhibition [%]
Cc1cc(N[C@@H](Cc2ccccc2)C(=O)Nc2ccccc2)nc(NCCc2ccccc2)n1 | 0.11
Cn1nccc1C(=O)NCCNCc1cccc(-c2ccc(-c3nc4cc(C(F)(F)F)ccc4[nH]3)cc2)c1 | -2.04
Cc1cc(-c2nc3ccc(CN4CCN(C)CC4)cc3[nH]2)nn1Cc1cc(Cl)ccc1OCc1ccccc1 | 2.54
COc1ccc(N2C(N)=NC(N)=NC2(C)C)cc1OC | 5.83
O=C(Nc1ccc(-c2cccc(-c3nc4cc(F)ccc4[nH]3)c2)cc1)Nc1ccc(F)c(F)c1F | 6.78
COc1ccc(-c2cccc(NC(=O)c3cccc(Cl)c3)c2)cc1CN1CCCN(C)CC1 | 11.7
CN1CCN(c2ccc(Nc3ncc([N+](=O)[O-])c(Nc4ccccc4O)n3)cc2)CC1 | 1.84
COc1ccc2nccc([C@@H](O)CNCCCN(C)CCOc3cc(F)cc(F)c3)c2c1 | 6.99
COC(=O)c1ccc(Nc2nccc(Nc3ccc(Oc4ccccc4)cc3)n2)cc1 | 2.57
O=C(/C=C/c1ccc(Cl)c(Cl)c1)NCCCCCN1CCCC(CNS(=O)(=O)c2ccc(F)cc2)C1 (stereo not given) | 1.39
O=C(NCCCCCN1CCC(c2c[nH]c3ccccc23)CC1)c1ccc(Cl)c(Cl)c1 | 2.52
O=C(Nc1ccc(-n2ccc(C(F)(F)F)n2)cc1)c1cccs1 | 0.42
c1ccc(CNc2cc(-c3ccccn3)nc(-c3ccccn3)n2)cc1 | 8.35
COc1ccc(CNCc2ccsc2)cc1-c1ccc(S(=O)(=O)NCCN2CCCC2)s1 | 5.77
O=c1nc(C=Cc2ccc(Br)cc2)oc2ccccc12 | 3.63
CCN1CCCC1CNC(=O)c1cc2c(-c3ccc(Cl)cc3)nn(C)c2s1 (stereo not given) | 2.6
COc1cc(SC)ccc1C(=O)N1CC(C)CC(C)C1 (stereo not given) | 9.2
O=C(/C=C/c1ccc(Cl)c(Cl)c1)NCCCCCN1CCC(NC(=S)Nc2ccc(Cl)cc2Cl)CC1 | 7.71
CCNC(=O)c1cc(S(=O)(=O)N2CCN(c3ccccn3)CC2)cs1 | 2.62
Cc1cc(NC2CCCC2)nc(Nc2ccccc2C)n1 | 4.09

Structure (SMILES) | inhibition [%]
Cc1cc2cc(NC(=O)Nc3ccnc4ccccc34)ccc2n1C | 0.82
c1cc(CNCC2CCCO2)cc(-c2csc(-c3nc4ccccc4[nH]3)c2)c1 (stereo not given) | 2.04
CCN(CC)CCN(Cc1ccc(-c2ccc(C(F)(F)F)cc2)cc1)C(=O)Cn1c(CCc2cccc(F)c2F)nc(=O)c2ccc(C)cc21 | 0.22
Cc1cc(N)c2cc(NC(=O)c3cc4ccccc4s3)ccc2n1 | -0.52
CN1CCCN(Cc2ccc(-c3ccc(NS(=O)(=O)c4cccc5cccnc45)cc3)cc2)CC1 | 0.05
CCC[C@@H]([C@@H](CC1CCCCC1)C(=O)N[C@H](C(=O)Nc1nccs1)C(C)(C)SC)N(O)C=O | 8.5
COCCNCc1ccc(-c2cccc(CN(C(=O)NCCc3ccccc3)C3CCN(Cc4ccccc4)CC3)c2)cc1 | -1.5
O=C(NC1CCCC1)c1ccc(N2CCC(NCc3cc4cc(Cl)ccc4[nH]3)CC2)cc1 | 2.98
CN(C(=O)c1nn(-c2ccccn2)c2nccc(-c3cccs3)c12)C1CCCCC1 | 3.33
COc1cc(NC(=O)Nc2ccc(Br)cc2C(=O)Nc2ccc(Br)cc2)cc(OC)c1OC | 5.3
Cc1nc2ccccc2c(=O)n1NCc1ccc(Cl)c(Cl)c1 | 0.11
O=C(/C=C/c1ccc(Cl)c(Cl)c1)NCCCCCN1CCC(NC(=O)c2ccc(F)c(F)c2)CC1 | 6.18
CC(C)(C)c1ccc(CN2CCC(CNC(=O)c3cc(-c4cccc(F)c4)cs3)C2)cc1 (stereo not given) | 4.16
CCCC(C)Nc1nc(C)cc(N[C@@H](CC(C)C)C(=O)NCCc2ccccc2)n1 (stereo not given in full) | 8.06
Oc1ccccc1CN1CCN(C(c2ccccc2)c2ccccc2)CC1 | -0.06
Cc1cc(NC2CCCC2)nc(Nc2ccccc2)n1 | 6.13
NC1=NC(c2ccccc2)(c2ccccc2)C(=O)N1CC1CCC1 | 0.31
COc1ccccc1-n1c(-c2ccc3ccccc3c2)csc1=NC(=O)c1ccccc1 | -4.04
Cc1[nH]c2ccccc2c1C1CCN(CCCCNC(=O)c2ccc(-c3ccc(C#N)cc3)cc2)CC1 | 10.3
C(=NNc1nc2ccccc2[nH]1)c1ccccc1OCc1ccccc1 | 3.06
